Data: PubChem BioAssay (NCI)
Compounds without any hit were thinned out: in the full panel of roughly 79,000, 15% have a hit. No stated cut-off is given here; in the data, active means growth inhibition above about 70%; inactive means the rest.

Assays:
[1] = NCI Yeast Anticancer Drug Screen. Data for the rad50 strain (AID 155);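 further: 0% = growth of vehicle-only cultures of the same strain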; settings: S. cerevisiae rad50 strain growth inhibition; at 50.0 µM; active compounds read high
Method in brief: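 Vehicle-treated cultures provide the reference for the growth inhibition reported for compound-exposed, repair-deficient yeast.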

[2] = NCI Yeast Anticancer Drug Screen. Data for the mec2-1 strain (AID 157); settings: S. cerevisiae mec2-1 strain, at 50.0 µM, active compounds read high
Method in brief: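 Vehicle-treated cultures served as reference for growth inhibition of compound-exposed mec2-1 yeast.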

[3] = NCI Yeast Anticancer Drug Screen. Data for the sgs1 mgt1 strain (AID 161);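 further: 0% = growth of cultures given vehicle only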; settings: S. cerevisiae sgs1 mgt1 strain, at 50.0 µM, active compounds read high
Method in brief: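 Inhibition of yeast growth, normalised to vehicle-treated controls, is reported for a strain bearing genetic alterations in DNA damage repair.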

[4] = NCI Yeast Anticancer Drug Screen. Data for the cln2 rad14 strain (AID 165);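 further: 0% = growth equal to vehicle treated cultures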; settings: S. cerevisiae cln2 rad14 strain, at 50.0 µM, active compounds read high
Method in brief: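 Each compound was tested on cln2 rad14 yeast. Inhibition of growth was calculated against vehicle-exposed controls.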

[5] = NCI Yeast Anticancer Drug Screen. Data for the bub3 strain (AID 167); settings: S. cerevisiae bub3 mutant strain, at 50.0 µM, active compounds read high
Method in brief: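 Mutant yeast screening strain plus compound; vehicle-treated cultures serve as the 0% inhibition reference.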

[6] = NCI Yeast Anticancer Drug Screen. Data for the mlh1 rad18 strain (AID 175); settings: S. cerevisiae mlh1 rad18 strain growth inhibition; at 50.0 µM; active compounds read high
Method in brief: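 Vehicle-treated cultures served as the reference for growth inhibition in a yeast strain carrying DNA damage repair alterations exposed to each compound.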

Measured: growth inhibition

Cc1ccc(OC(=O)c2ccccc2)cc1
inactive: [1] 9.3% | [2] -9.65% | [3] -18.6% | [4] -6.75% | [5] -8.6% | [6] -14.6%

CCC(/C=C\C(C)=O)CC
inactive: [1] -28.3% | [2] -25.2% | [3] -27.6% | [4] 5.35% | [5] -10.6% | [6] -12.8%

Cc1ccc(C)c(CN(C)C)c1O
inactive: [1] -0.8% | [2] -1.45% | [3] 4.9% | [4] 25.1% | [5] -11.1% | [6] 22.9%

CCOC(=O)/C(C)=C\c1ccc(OC)c(OC)c1
inactive: [1] -2.15% | [2] -11.2% | [3] 25.9% | [4] -34% | [5] 18.4% | [6] 18.9%

NC(CSSCC(N)C(=O)O)C(=O)O (stereo unspecified)
inactive: [1] -11.6% | [2] -20% | [3] 1.35% | [4] 4% | [5] -20.9% | [6] -2.05%

NNc1ncnc2nc[nH]c12
inactive: [1] -20.4% | [2] -9.65% | [3] -14.3% | [4] -44.7% | [5] -15.9% | [6] -19.4%

CC(C)OCC(CCl)OC(=O)Nc1ccccc1 (stereo unspecified)
inactive: [1] 49.1% | [2] 11.2% | [3] 27.4% | [4] -29.1% | [5] 35.1% | [6] 31.7%

Cc1cccnc1NC1OC(=O)c2ccccc21 (stereo unspecified)
inactive: [1] -22.1% | [2] -4.4% | [3] -16.6% | [4] 2.05% | [5] -9.25% | [6] -9.65%

COc1ccc2c(c1)Nc1ccccc1S2
inactive: [1] -23.9% | [2] -23.5% | [3] -26.6% | [4] -1.6% | [5] -14.6% | [6] -16.2%

O=Cc1c(O)c2ccccc2[nH]c1=O
inactive: [1] -0.95% | [2] 1.35% | [3] -1.55% | [4] 9.5% | [5] 4.2% | [6] 3.85%

CCC(=O)Oc1c(C)cc(O)c2ccccc12
inactive: [1] 8.95% | [2] -49.6% | [3] 18.7% | [4] 52.9% | [5] 35.2% | [6] 27.7%

CC(C)(C)[Si](C)(C)OCC1OC(n2cnc3c(N)ncnc32)CC1OS(C)(=O)=O (stereo unspecified)
inactive: [1] -17% | [2] -21.6% | [3] 0.75% | [4] -3.15% | [5] 5.3% | [6] 0.5%

O=C(NC(=S)N1CC=CCC1)c1ccccc1
inactive: [1] 13.5% | [2] 16.7% | [3] 26.4% | [4] -1.95% | [5] 45.5% | [6] 21.3%

Cc1ccccc1NC(=O)Oc1ccc(Cl)cc1C(=O)c1ccccc1
inactive: [1] -0.15% | [2] -27.4% | [3] 18.7% | [4] 24.4% | [5] 21.2% | [6] 11.4%

N#CCCN1C(=O)CCC1C(=O)O (stereo unspecified)
inactive: [1] 7.75% | [2] -11.2% | [3] 10.1% | [4] -6.15% | [5] -3.1% | [6] 13.3%

CC(=O)Oc1c(Cl)cccc1-c1ccccc1
inactive: [1] 35.3% | [2] 10.9% | [3] 28.1% | [4] 5.4% | [5] 7.5% | [6] 13.4%

CC1CCC(C(C)(C)[N+](C)(C)C)CC1 (stereo unspecified)
inactive: [1] 40.2% | [2] 17.6% | [3] 23.9% | [4] 10.6% | [5] 47.2% | [6] 36.4%

CN(C)c1ccc2nc3ccc(=[N+](C)C)cc-3oc2c1
inactive: [1] -27.8% | [2] -12.4% | [3] -27.7% | [4] -250% | [5] 6.1% | [6] -12%

Cc1c(Cl)cccc1NC(=S)NC(=O)c1ccccc1
inactive: [1] 23.7% | [2] 28.2% | [3] 14.8% | [4] 0.4% | [5] 35.4% | [6] 18.1%

N#Cc1ccc2nc[nH]c2c1
inactive: [1] 18.7% | [2] -6.75% | [3] -13% | [4] 19.4% | [5] -15.4% | [6] 17.9%

Oc1cccnc1CN1CCCC1
inactive: [1] 1.15% | [2] -12.8% | [3] 2.3% | [4] 1.7% | [5] -5.8% | [6] 18.4%

Cc1ccc(S(=O)(=O)CCCl)cc1
inactive: [1] 6.8% | [2] -7.35% | [3] -21.9% | [4] -31.2% | [5] 5.3% | [6] 7.85%

C=CCc1cc(OC)c(O)c(OC)c1
inactive: [1] 1.95% | [2] 1.3% | [3] -14.2% | [4] -7.55% | [5] 0.75% | [6] -0.6%

Cc1cccc2ccccc12
inactive: [1] -9.65% | [2] -15.6% | [3] 10.5% | [4] 24.4% | [5] -3.6% | [6] 13.8%

O=C(c1cccc(C(=O)c2ccc3c4c(cccc24)C(=O)N(c2ccccc2)C3=O)c1)c1ccc2c3c(cccc13)C(=O)N(c1ccccc1)C2=O
inactive: [1] -35.5% | [2] -36.8% | [3] -23.1% | [4] 12.1% | [5] -25.4% | [6] -20.8%

O=C(O)c1c[nH]c2ccccc2c1=O
inactive: [1] 4.95% | [2] -8.15% | [3] 5.7% | [4] -21.5% | [5] 1.65% | [6] 1.65%

Cc1ccnc(Nc2nc3ccccc3[nH]2)n1
inactive: [1] 7.1% | [2] -10.9% | [3] 4.5% | [4] 14.1% | [5] 8.6% | [6] 8.85%

CC1(C)CC(=O)C=C(N)C1
inactive: [1] 7.35% | [2] -16.5% | [3] 1.05% | [4] 14.2% | [5] -4.7% | [6] 5.45%

Cc1ccc(S(=O)(=O)Oc2ccc3sc4c(CO)ccc(NCCN(C)C)c4c(=O)c3c2)cc1
inactive: [1] 6.05% | [2] 26.4% | [3] 12.2% | [4] 21.6% | [5] 22.4% | [6] 1.55%

Cc1cc(C(=O)c2ccccc2)cc(C)c1O
inactive: [1] 12.2% | [2] -3.35% | [3] 12.8% | [4] 5.2% | [5] -0.4% | [6] 30.4%

CN1CCCN(C(c2ccccc2)c2ccc(Cl)cc2)CC1 (stereo unspecified)
inactive: [1] 3.9% | [2] -16.9% | [3] 1.95% | [4] 19.9% | [5] 27.6% | [6] 10.5%
